Laboratory results reported in article PMC10668032, “Altered binding affinity of SIX1-Q177R correlates with enhanced WNT5A and WNT pathway effector expression in Wilms tumor”.
Whole data set: some 33,000 sequences, median “e-score” near -0.05, cut for the highest 2% near 0.38. The sample holds the highest values, similar sequences and a random draw of the others, so the mix is not that of the screen.

biological target: T1, SIX1-Q177R homeodomain (human, UniProt Q15475 108-198, Q177R); experiment: universal protein binding microarray; Universal all-10-mer PBM (8x60K, AMADID 030236), 300 nM GST-tagged protein, Alexa Fluor 488 anti-GST; buffer, salt, pH and temperature not stated (as in Berger); high values mean tight binding; conditions: protein: ivt; tags: N-terminal GST; dsDNA, one strand shown
T1 sequence: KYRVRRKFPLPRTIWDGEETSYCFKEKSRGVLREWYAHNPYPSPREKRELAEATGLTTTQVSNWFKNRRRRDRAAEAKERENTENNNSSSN
Method in brief: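 Duplicate protein binding microarrays (universal 'all 10-mer', 8×60K format) were incubated with GST-tagged homeodomains at 300 nM final concentration. Binding was quantified as 8-mer E-scores with the Universal PBM Analysis Suite.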

Sequence	binding signal
CAAGTGTC	0.379 ± 0.0101 E-score
CAGCTACA	0.191 ± 0.0188 E-score
CACCACAC	0.426 ± 0.00815 E-score
ACTCCTGC	0.158 ± 0.00297 E-score
GTGTGCGA	0.173 ± 0.0312 E-score
CGGGTATA	0.21 ± 0.00983 E-score
AAACTGGT	0.203 ± 0.0496 E-score
GACACTTA	0.383 ± 0.00709 E-score
ACCCCATA	0.249 ± 0.00713 E-score
ACACTGTC	0.336 ± 0.0232 E-score
AGTGTGAA	0.276 ± 0.021 E-score
CGTGTGTC	0.289 ± 0.0336 E-score
ACACTCCT	0.391 ± 0.0158 E-score
ATTACACC	0.479 ± 0.0126 E-score
CACCTTGA	0.177 ± 0.00756 E-score
AGTGTTCG	0.369 ± 0.0134 E-score
CGTGTGAA	0.302 ± 0.00315 E-score
ATCGTGTC	0.413 ± 0.0104 E-score
ACACTTCC	0.349 ± 0.026 E-score
GGAGCACC	0.268 ± 0.0396 E-score
CTGATACA	0.24 ± 0.00405 E-score
CACCAGTC	0.2944 ± 0.00254 E-score

Sequence	binding signal
ATCGCGGG	0.167 ± 0.0319 E-score
GAGTGCAC	0.195 ± 0.00266 E-score
CCAGTGGG	0.224 ± 0.0185 E-score
CGATACCC	0.411 ± 0.012 E-score
ACGTAATC	0.186 ± 0.0139 E-score
GGTGTAAC	0.482 ± 0.00603 E-score
AACACCGA	0.4686 ± 0.00331 E-score
ACCCACCA	0.2 ± 0.00308 E-score
ACCCTTCC	0.161 ± 0.0416 E-score
GCCGGGTA	0.197 ± 0.033 E-score
AGACGGTG	0.23 ± 0.0191 E-score
TGTATCAA	0.158 ± 0.0316 E-score
AGTGTGAT	0.223 ± 0.0157 E-score
GCAGCACC	0.219 ± 0.0401 E-score
GTGCGCAC	0.175 ± 0.0735 E-score
CACCTCCA	0.293 ± 0.0179 E-score
CACTATTA	0.158 ± 0.0138 E-score
CATAGCAC	0.195 ± 0.00827 E-score
ATACACCG	0.472 ± 0.00491 E-score
CCCCCGAA	0.238 ± 0.0222 E-score
CCGAACCG	0.175 ± 0.0143 E-score
ACGACACA	0.273 ± 0.0776 E-score

Sequence	binding signal
ACCGAACA	0.196 ± 0.0386 E-score
AGACACCG	0.468 ± 0.0126 E-score
ATTAGGTG	0.296 ± 0.00518 E-score
CGATACCA	0.321 ± 0.00519 E-score
CAACACGG	0.38 ± 0.0301 E-score
GTCGTGCA	0.181 ± 0.0113 E-score
CACACGAA	0.217 ± 0.0302 E-score
ACTTCGTG	0.238 ± 0.000686 E-score
CTACTCCA	0.242 ± 0.00788 E-score
ACCAACTC	0.169 ± 0.01 E-score
GGTGCTCA	0.25 ± 0.046 E-score
GTAGACAC	0.409 ± 0.0281 E-score
AGACCCCC	0.214 ± 0.0497 E-score
ACCCTTAC	0.158 ± 0.0125 E-score
GTGTTGGA	0.414 ± 0.0127 E-score
AATAGCAC	0.202 ± 0.00634 E-score
CCGGGTCG	0.248 ± 0.0288 E-score
CACTAATC	0.172 ± 0.0411 E-score
ACTCCCTC	0.156 ± 0.0128 E-score
CCCAACAC	0.403 ± 0.0145 E-score
AGTGATCC	0.184 ± 0.018 E-score
GCTGTACA	0.208 ± 0.0271 E-score

Sequence	binding signal
CCGTGACA	0.307 ± 0.00911 E-score
CCCTACAC	0.424 ± 0.00443 E-score
CTGACCCC	0.283 ± 0.0439 E-score
ACCCCCGC	0.318 ± 0.046 E-score
AGTGTCGG	0.4212 ± 0.00372 E-score
ACACACTA	0.267 ± 0.012 E-score
AAAGACAC	0.425 ± 0.0124 E-score
CACAGTGG	0.16 ± 0.0343 E-score
CAGTGTAG	0.4232 ± 0.00358 E-score
CACGCAAA	0.251 ± 0.0233 E-score
ACGCACGA	0.277 ± 0.005 E-score
GGACACCC	0.48 ± 0.00768 E-score
AGCGTGTG	0.281 ± 0.00182 E-score
ACCCTACG	0.164 ± 0.0266 E-score
CACGGCTA	0.182 ± 0.0377 E-score
AGATACCA	0.192 ± 0.0243 E-score
CGGGGTGA	0.166 ± 0.0603 E-score
GTATACCA	0.152 ± 0.0219 E-score
CCCCTAGC	0.177 ± 0.00211 E-score
ACCTCGGG	0.273 ± 0.0151 E-score
GGAACACA	0.189 ± 0.0298 E-score
GGGGTTAC	0.261 ± 0.0216 E-score

Sequence	binding signal
ACCCCCGA	0.298 ± 0.0252 E-score
CGGTATAC	0.165 ± 0.00282 E-score
ATTCACTC	0.151 ± 0.0349 E-score
ATATACAC	0.409 ± 0.0246 E-score
CGTTTACA	0.154 ± 0.0251 E-score
GGGACACA	0.232 ± 0.0537 E-score
CCCCCGCC	0.228 ± 0.0364 E-score
CATTTACA	0.267 ± 0.0374 E-score
GGCACACA	0.179 ± 0.0131 E-score
GGTGTTAA	0.475 ± 0.00681 E-score
CGGGGGTA	0.315 ± 0.029 E-score
ACCACCCC	0.249 ± 0.0234 E-score
AGAAAACA	0.192 ± 0.0184 E-score
GGTATCTA	0.216 ± 0.0361 E-score
ACACGCCA	0.381 ± 0.0176 E-score
AGTTAAGA	0.155 ± 0.00537 E-score
ACCAACGA	0.187 ± 0.00325 E-score
ACCCGGAA	0.272 ± 0.0105 E-score
ACAGACAC	0.392 ± 0.013 E-score
CACCGCGG	0.3509 ± 0.00344 E-score
GACACACC	0.422 ± 0.0192 E-score
